Experimental findings from PubChem BioAssay (NCI) are described below.

The structures appear in SMILES notation. Compounds without any hit were thinned out: in the full panel of roughly 79,000, 15% have a hit. A number with no mark means an inactive call. Activity calls are given as the source filed them. Rule as the data show it: active = growth inhibition above about 70%; inactive = the rest.

The nature of the assay: NCI Yeast Anticancer Drug Screen. Data for the CLN2oe strain (AID 163).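 Also: 0% = growth of vehicle-only control cultures.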 Conditions: S. cerevisiae CLN2oe strain, hits give high values. On the procedure: Growth inhibition of yeast strains with defined genetic alterations is measured as a screen for potential anti-cancer activity. Selected strains with alterations in DNA damage repair or cell cycle control were exposed to compounds and growth inhibition was measured relative to vehicle treated controls. The strain used in this assay is CLN2oe

Take `O=C1OC2C(O1)C1(Cl)C(Cl)=C(Cl)C2(Cl)C1(Cl)Cl` (stereo not given): the growth inhibition was -4% (at 1.2 µM); -5% (at 3.7 µM); -6% (at 11.0 µM); -12% (at 33.0 µM); -7% (at 100.0 µM).
Regarding `CC1(C)N=C(N)N=C(N)N1c1cccc(N)c1.[Sn]`, the growth inhibition is -10% (at 1.2 µM); -1% (at 3.7 µM); -3% (at 11.0 µM); -2% (at 33.0 µM); -7% (at 100.0 µM).
In the same order, the values of `CC[C@@]1(O)C[C@H](OC2CC(N(C)C)C(O)C(C)O2)c2c(O)c3c(c(O)c2[C@H]1OC1CC(N(C)C)C(O)C(C)O1)C(=O)c1cccc(O)c1C3=O` (stereo not given in full) are 3%, 6%, 1%, 10% and 75% (active).
Turning to `OC1CCCC2CCC[N-]C12.OC1CCCC2CCC[N-]C12.[O]=[V][OH]` (stereo not given), the growth inhibition is -12% (at 1.2 µM); 78% (active) (at 3.7 µM); 93% (active) (at 11.0 µM); 95% (active) (at 33.0 µM); 96% (active) (at 100.0 µM).
In the same order, the values of `Oc1ccc2nc3ccccc3nc2c1` are 4%, 2%, 11%, 22% and 67%.
The corresponding values for `COC(=O)C1=C(C(=O)OC)C2OC1c1cc3ccccc3cc12` are 45%, 50%, 80% (active), 97% (active) and 99% (active).
In the same order, the values of `O=Cc1ccc(C(F)(F)F)cc1.[C-]#[O+].[C-]#[O+].[C-]#[O+].[Cr]` are 0%, -2%, 2%, 15% and 23%.
In the case of `O=[N+]([O-])c1cc([As](Br)c2ccc(O)c([N+](=O)[O-])c2)ccc1O`, the growth inhibition by setting is: (at 1.2 µM) 16%; (at 3.7 µM) 22%; (at 11.0 µM) 93% (active); (at 33.0 µM) 98% (active); (at 100.0 µM) 98% (active).
